# Bioassay records (PubChem)
# DUX4 txn inh: DUX4-mediated transcription inhibition; 293T-iDUX4 ZSCAN4-Gaussia luciferase reporter, 24 h; stronger effect = lower value; activity change, negative = inhibition, % (test concentration not listed); actives 0.8% (n = 37,000); AID 1224904;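 active = mean inhibition of at least 10% in the main channel, exceeding the control channel by a set limit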;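 also: 0% = median of neutral control wells and -100% = median of positive control wells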
# * = called active by the depositor; ! = a repeat was not active. This is one part of a sample in which hits are shown more often than they occur.
SMILES,DUX4 txn inh
CCCC(=O)N1CC2(C1)CN(Cc1ccc(Cl)cc1)[C@H](CO)c1[nH]c3cc(OC)ccc3c12,-80*
COc1ccccc1CN1[C@H](CO)[C@H](c2ccccc2)C12CN(C(C)=O)C2,3
Cc1ccc(S(=O)(=O)N2[C@@H]3CNC[C@H]2C3c2ccc(-c3cccnc3)cc2)cc1 (some centres undefined),-1
COc1cccc(C#Cc2ccc3c(c2)[C@H]2[C@H](CCN2C(=O)c2ccccc2F)[C@H](CO)N3)c1,-28*
CN(C)CC(=O)Nc1ccc2c(c1)[C@H]1C[C@H](CC(=O)NCc3ccncc3)O[C@@H](CO)[C@H]1O2,10
COc1cccc(-c2ccc(C3[C@@H]4CN(S(=O)(=O)c5ccccc5F)C[C@H]3N4)cc2)c1 (some centres undefined),-7
COc1ccccc1C#Cc1ccc2c(c1)[C@@H]1[C@@H](CCN1C(=O)c1ccc(F)cc1)[C@@H](CO)N2,0
C[C@H](CO)N1C[C@H](C)[C@H](CN(C)Cc2ccc(O)cc2)OCc2ccccc2-c2ccccc2C1=O,-3
CN1CCCCN2[C@H](C1)[C@@H](c1ccc(C#Cc3ccccc3F)cc1)[C@@H]2CO,-10
Cc1cccc(-c2ccc([C@@H]3[C@@H](CO)N4CCCCN(CCC(F)(F)F)C[C@@H]34)cc2)c1,-56*
CO[C@H]1CC[C@H]2CCOc3ccc(C#N)cc3C(=O)N(C)C[C@@H](OC)[C@@H](C)C(=O)N(C)C[C@H]1O2,0
C[C@H](CO)N1C[C@H](C)[C@H](CN(C)Cc2ccc3c(c2)OCO3)OCc2ccccc2-c2ccccc2C1=O,-6
CN(C)Cc1cn(CC[C@H]2CC[C@@H](NC(=O)Cc3cccnc3)[C@@H](CO)O2)nn1,1
CC(C)CC#Cc1ccc([C@H]2[C@@H](CO)N3CCCCN(S(=O)(=O)c4ccc(F)cc4)C[C@@H]23)cc1,-34*
O=C(C[C@@H]1CC[C@@H](NS(=O)(=O)c2ccccc2)[C@@H](CO)O1)NCc1ccc(Cl)c(Cl)c1,-1
Cc1ccc(-c2ccc([C@@H]3[C@@H](CO)N4CCCCN(S(=O)(=O)c5ccccc5C)C[C@H]34)cc2)cc1,-25*
CCNC(=O)[C@H]1[C@H](CO)[C@H]2Cn3c(ccc(-c4ccccc4F)c3=O)[C@H]2N1CC1CC1,10
CS(=O)(=O)N1C[C@@H]2N[C@H](C1)[C@@H]2c1ccc(-c2ccccc2)cc1,-51*
O=C(Nc1ccccc1F)N1CCCCN2[C@H](CO)[C@H](c3ccc(C#Cc4cccnc4)cc3)[C@H]2C1,-36*
CN(C)C(=O)c1ccc(-c2ccc([C@H]3[C@@H](CO)N4CCCCN(CCC(F)(F)F)C[C@@H]34)cc2)cc1,6
Cc1ccc(S(=O)(=O)Nc2ccc3c(c2)C(=O)N([C@@H](C)CO)C[C@H](C)[C@H](CN(C)S(C)(=O)=O)O3)cc1,-1
C[C@@H]1CN([C@H](C)CO)C(=O)c2c(c3ccccc3n2C)-c2ccccc2CO[C@@H]1CN(C)C(=O)c1ccc(F)cc1,-6
O=S(=O)(Cc1ccccc1)N1CCCCN2[C@H](CO)[C@@H](c3ccc(-c4ccc(F)cc4)cc3)[C@@H]2C1,-32*
CCCN1[C@@H]2Cn3c(ccc(-c4cccnc4)c3=O)[C@H]1[C@@H](C(=O)NC1CCCC1)[C@@H]2CO,3
CC(C)CC#Cc1ccc([C@H]2[C@H](CO)N3CCCCN(S(=O)(=O)Cc4ccccc4)C[C@@H]23)cc1,2
SMILES,DUX4 txn inh
COc1ccc2c3c(n(C)c2c1)[C@H](CO)NCC31CN(Cc2ccccc2Cl)C1,4
COCC(=O)Nc1ccc2c(c1)C(=O)N(C)[C@@H]1CC[C@H](CC(=O)NCC(F)(F)F)O[C@H]1CO2,0
COc1cccc(CN2CCCCN3[C@@H](CO)[C@@H](c4ccc(C#Cc5cccnc5)cc4)[C@@H]3C2)c1,-36*
CCC(=O)N1CC2(C1)CN(Cc1ccc(OC)cc1)[C@H](CO)c1[nH]c3cc(OC)ccc3c12,2
C[C@@H](NC(=O)C[C@@H]1C[C@@H]2c3cc(NS(C)(=O)=O)ccc3O[C@@H]2[C@H](CO)O1)c1ccccc1,-3
COCC(=O)NC[C@@H]1[C@H](c2ccc(-c3ccccc3)cc2)[C@H](CO)N1C(C)=O,-4
COC(=O)C[C@H]1CC[C@H]2[C@@H](COc3ccc(NC(=O)c4ccc(F)c(F)c4)cc3C(=O)N2C)O1,6
COc1ccc2c3c(n(C)c2c1)[C@@H](CO)N(C(=O)c1ccccc1)CC31CN(C)C1,6
O=C(C[C@@H]1C=C[C@@H](NC(=O)C2CCOCC2)[C@@H](CO)O1)Nc1ccc(-c2ccccc2)cc1,1
COc1ccc(S(=O)(=O)Nc2ccc3c(c2)C(=O)N([C@@H](C)CO)C[C@@H](C)[C@@H](CN(C)Cc2ccc(C(F)(F)F)cc2)OCCCC[C@@H](C)O3)cc1,0
CCC(=O)N1CCCCN2[C@H](C1)[C@@H](c1ccc(-c3cccc(C#N)c3)cc1)[C@@H]2CO,4
C[C@H]1CN([C@@H](C)CO)C(=O)c2ccccc2-c2ccccc2CO[C@@H]1CN(C)Cc1cccc(F)c1,-3
O=C(C[C@H]1CC[C@H]2[C@@H](COC[C@H](O)CN2CC2CCOCC2)O1)NCc1ccc(Cl)cc1,-29*
COc1ccccc1-c1ccc(C2[C@@H]3CN(C(=O)c4cccnc4)C[C@H]2N3)cc1 (some centres undefined),10
O=C(c1ccccc1)N1CC[C@@H]2[C@@H](CO)Nc3ccc(C#Cc4cccc(F)c4)cc3[C@@H]21,-43*
O=C(c1ccc(F)cc1)N1CC[C@@H]2[C@@H](CO)Nc3ccc(C#CC4CC4)cc3[C@@H]21,22
CCN1[C@@H]2c3ccc(-c4cncnc4)c(=O)n3C[C@@H]2[C@@H](CO)[C@@H]1C(=O)OC,10
CCCC(=O)N1CC2(C1)CN(Cc1ccncc1)[C@H](CO)c1[nH]c3cc(OC)ccc3c12,10
CCC(=O)N1CC[C@@H]2[C@@H](CO)Nc3ccc(-c4ccc(F)cc4)cc3[C@@H]21,10
CO[C@H]1CN(C)C(=O)c2cc(NC(=O)c3ccccc3F)ccc2OC[C@H](C)NC[C@@H]1C,1
CNC[C@H]1Oc2c(NC(=O)Nc3cccc4ccccc34)cccc2C(=O)N([C@H](C)CO)C[C@@H]1C,-3
COCC(=O)N1CC2(C1)CN(Cc1ccccc1Cl)[C@H](CO)c1[nH]c3cc(OC)ccc3c12,-5
CCS(=O)(=O)Nc1ccc2c(c1)C(=O)N(C)[C@@H]1CC[C@H](CC(=O)OC)O[C@@H]1CO2,-5
COc1cccc(C#Cc2ccc3c(c2)[C@@H]2[C@@H](CCN2C(=O)c2ccccc2F)[C@@H](CO)N3)c1,8
C[C@H](CO)N1C[C@H](C)[C@H](CN(C)S(=O)(=O)c2ccc(F)cc2)OCCCC[C@H](C)Oc2ccc(NC(=O)CCCCCC(=O)Nc3ccccc3N)cc2C1=O,5
CCNC(=O)[C@H]1[C@H](CO)[C@H]2Cn3c(ccc(-c4ccc(F)cc4)c3=O)[C@@H]1N2C,2
OC[C@@H]1Nc2ccc(-c3ccc(F)cc3)cc2[C@H]2[C@@H]1CCN2Cc1ccc(F)cc1,-3
OC[C@@H]1Nc2ccc(-c3cccc(F)c3)cc2[C@@H]2[C@H]1CCN2Cc1ccncc1,1
COc1ccc2c3c([nH]c2c1)[C@@H](CO)N(Cc1ccccc1F)CC31CN(C(=O)C2CCOCC2)C1,-5
CC(C)(O)C#Cc1ccc([C@H]2[C@@H](CO)N3CCCCN(Cc4ccccc4F)C[C@@H]23)cc1,19
